Arbovirus anti: antivirals against arbovirus infection, primary screen, cell-based, full library, 10K replicate subset | arbovirus infection cell-based antiviral screen | inhibition, % at 10 µM | 200,000 tested, 0.37% active | AID 1251, 2008; in the data active means inhibition above about 30%
MEKK2 mut-MEK5: MEK5 binding signal on mutant MEKK2 PB1, primary screen, biochemical, multiplex bead flow cytometry, Alexa488-MEK5 | Alexa488-MEK5 binding to MEKK2 mutant | percent response, % at 10 µM | 290,000 tested, 0.35% active; in the data active means percent response above about 24%, passing the limit was not always enough
MEKK3 PB1 HTS: modulators of MEKK3-MEK5 PB1 binding, primary screen, biochemical, wildtype MEKK3, multiplex bead flow cytometry, Alexa488-MEK5 | Mitogen-activated protein kinase kinase kinase 3 (Homo sapiens), Q99759 | bead-based flow cytometry, Alexa488-MEK5 binding to MEKK3; actives lie on both sides; 0 = blocked by unlabeled MEK5, 100 = vehicle | binding response (% of control), % at 10 µM | 290,000 tested, 1.4% active | AID 1529, 2009;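 active means binding response more than 3 SD above or below the average of its plate-row segment, actives on both sides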;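 further: Alexa488 bead fluorescence after subtracting the streptavidin-only scavenger bead signal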
Target sequence (Q99759 whole entry, looked up): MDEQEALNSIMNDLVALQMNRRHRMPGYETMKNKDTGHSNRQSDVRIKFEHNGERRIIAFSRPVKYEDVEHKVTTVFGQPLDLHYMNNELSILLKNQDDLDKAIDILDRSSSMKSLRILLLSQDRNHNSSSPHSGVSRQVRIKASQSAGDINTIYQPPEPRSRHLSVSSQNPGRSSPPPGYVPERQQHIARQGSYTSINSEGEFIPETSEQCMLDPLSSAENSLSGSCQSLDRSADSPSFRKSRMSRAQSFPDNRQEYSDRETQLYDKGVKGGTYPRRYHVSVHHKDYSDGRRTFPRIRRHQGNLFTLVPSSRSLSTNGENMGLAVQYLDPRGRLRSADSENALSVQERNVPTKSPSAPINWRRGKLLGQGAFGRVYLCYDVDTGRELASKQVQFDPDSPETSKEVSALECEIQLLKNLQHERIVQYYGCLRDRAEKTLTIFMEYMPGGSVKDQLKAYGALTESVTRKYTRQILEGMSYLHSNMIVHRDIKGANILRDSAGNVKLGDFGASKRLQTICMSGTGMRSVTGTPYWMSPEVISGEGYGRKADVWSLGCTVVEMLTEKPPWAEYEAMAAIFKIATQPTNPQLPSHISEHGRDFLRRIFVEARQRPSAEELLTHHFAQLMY
Pf gamet viab: late stage P. falciparum gametocyte viability inhibitors, primary screen, ATP luminescence, HTS. inhibition, % at 10.9 µM. P. falciparum stage V gametocytes, 24 h. 150,000 tested, 0.065% active;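 active means inhibition above the mean plus 3 SD of compounds within the control limits, set per campaign, cut at about 38% in these data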;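 further: 0% = DMSO wells and 100% = medium only without gametocytes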
MEKK2wt PB1 HTS: modulators of MEK5 binding to wildtype MEKK2, primary screen, biochemical, multiplex bead flow cytometry, Alexa488-MEK5; Mitogen-activated protein kinase kinase kinase 2 (Homo sapiens), Q9Y2U5; AID 1531, 2009; binding response (% of control), % at 10 µM; Alexa488-MEK5 binding to MEKK2 WT; actives lie on both sides; 290,000 tested, 1.1% active; in the data active means binding response below about 67% or above about 130%
MEKK2wt confirm: modulators of MEK5 binding to wildtype MEKK2, confirmation, biochemical, single concentration, multiplex bead flow cytometry; shares compounds with MEKK3 PB1 HTS; Alexa488-MEK5 binding to MEKK2 WT; actives lie on both sides; binding response (% of control), % at 10 µM; 5,900 tested, 2.4% active; AID 1892, 2009; in the data active means binding response below about 16% or above about 210%; inactive means in between
MEKK2mut confirm: mutant MEKK2 PB1-MEK5 binding signal retest – biochemical, single concentration, multiplex bead flow cytometry, confirmation | AID 1893, 2009 | Alexa488-MEK5 binding to MEKK2 mutant | percent response, % at 10 µM | 5,900 tested, 2% active | shares compounds with MEKK3 PB1 HTS; in the data active means percent response mostly above about 71%, no sharp cut-off; inactive means mostly below about 38%;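 further: higher means compound restores mutant binding toward wildtype level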
MEKK3-MEK5 inh: MEKK3 wild-type PB1 binding to MEK5, inhibitors, confirmation, biochemical, bead multiplex flow cytometry, single concentration, wildtype; shares compounds with MEKK3 PB1 HTS; binding response (% of control), % at 10 µM; 5,900 tested, 1.8% active; Alexa488-MEK5 binding to MEKK3; active compounds read low; AID 1894, 2009;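 active means binding response below 72% of control, or above a set upper limit, though filed actives all read lower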;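 further: 100% = DMSO only wells and 0% = binding blocked by excess unlabeled MEK5; lower values mean stronger disruption of MEK5 binding to MEKK3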
Active calls of the source: *; nt = no result given; [ ] = remark or other dose. Compounds with a hit are over-represented: about 2.4% of the library has one in this group of screens.

SMILES	Arbovirus anti	MEKK2 mut-MEK5	MEKK3 PB1 HTS	Pf gamet viab	MEKK2wt PB1 HTS	MEKK2wt confirm	MEKK2mut confirm	MEKK3-MEK5 inh
CCCN(CC(=O)Nc1ccccc1C)C(=O)/C=C/c1cccs1	-7.4	1.0	140.0*	21.4	108.0	94.0	0.0	99.0
Cc1cc(C)c[n+](-c2[nH]c(=O)sc2/C=N/NC([S-])=Nc2ccccc2)c1	-14.0	1.0	136.0*	4.5	109.0	98.0	-6.0	97.0
N#Cc1cccc(Oc2ccc(-c3cnc4ccccc4n3)cc2)c1C#N	-12.4	-1.0	130.0*	nt	100.0	98.0	-5.0	100.0
COc1ccc(N2CC(C(=O)Nc3nnc(SCc4ccccn4)s3)CC2=O)cc1 (centres undefined)	-11.4	-1.0	133.0*	10.5	99.0	1.0*[inhibitor]	-29.0	2.0*
Cn1c(=O)cc(N2CCOCC2)[nH]c1=O	-5.6	-20.0	75.0	nt	70.0*[inhibitor]	106.0	7.0	105.0
Cc1sc2ncnc(OCC(=O)N3CC(=O)Nc4ccccc43)c2c1C	1.2	-18.0	42.0*[inhibitor]	-8.6	46.0*[inhibitor]	100.0	6.0	104.0
CCOC(=O)N1CCN(c2ncnc3c2[nH]c2ccc(OC)cc23)CC1	-9.3	1.0	99.0	nt	105.0	nt	nt	nt
Clc1ccc(OCCCCN2CCCCC2)cc1	nt	2.0	101.0	nt	106.0	nt	nt	nt
CC(=O)Nc1ccc(NC(=O)CSc2nnc(NC(=O)C3CC(=O)N(c4ccc(F)cc4)C3)s2)cc1 (centres undefined)	nt	6.0	102.0	nt	107.0	nt	nt	nt
O=C(N/N=C/c1ccccc1OC(F)F)NC1CCCCC1	nt	-23.0	88.0	-7.8	82.0	nt	nt	nt
Cc1cc(C(=O)Nc2ccccc2)oc(=O)c1	nt	-25.0	49.0*[inhibitor]	-1.4	66.0	99.0	-7.0	91.0
CCCN1CCC(=NNc2ccc(C(=O)O)cc2)CC1	-5.8	8.0	106.0	16.8	109.0	nt	nt	nt
COc1cc(CNCCO)cc(Cl)c1OCc1ccc(Cl)cc1Cl	-43.7	25.0	106.0	-13.8	161.0*	160.0	27.0	108.0
CCCCCCn1c(N2CCC(C(N)=O)CC2)nc2c1c(=O)n(C)c(=O)n2C	1.2	-21.0	2.0*[inhibitor]	nt	2.0*[inhibitor]	102.0	4.0	101.0
O=c1cc2oc3cc(O)c(O)cc3c(-c3ccccc3O)c-2cc1O	nt	-10.0	93.0	nt	106.0	nt	nt	nt
COC(=O)C1=C(C)NC(=O)CC1c1cccc(Cl)c1Cl (centres undefined)	-2.6	9.0	98.0	nt	100.0	nt	nt	nt
COc1ccc(CCNC(=O)/C(=C/c2cccnc2)NC(=O)c2ccccc2)cc1	0.4	-1.0	128.0*	2.4	101.0	96.0	-11.0	101.0
CC(CCc1ccc(O)cc1)NCCC(c1ccccc1)c1ccccc1 (centres undefined)	nt	20.0	106.0	10.0	144.0*	139.0	21.0	105.0
Brc1ccc(OCCOc2cccc3cccnc23)cc1	3.4	-1.0	96.0	nt	96.0	nt	nt	nt
Cc1ccccc1OCc1nnc(SCC(=O)N2CCc3ccccc32)n1C	-10.3	-3.0	2.0*[inhibitor]	nt	2.0*[inhibitor]	100.0	-1.0	102.0
CCCCC(=O)Nc1ccccc1Oc1ccccc1	0.5	-7.0	99.0	4.3	99.0	nt	nt	nt
N#C/C(=C\c1ccc(OCc2ccccc2)cc1)C(N)=O	2.5	1.0	131.0*	12.2	114.0	93.0	-2.0	93.0
CCN(CC)CCN(C(=O)/C=C/c1cccs1)c1nc2ccc(F)cc2s1	nt	8.0	96.0	nt	121.0	nt	nt	nt
COc1ccc(NC(=O)CS(=O)CC(=O)NC2CCCc3ccccc32)cc1 (centres undefined)	-3.3	0.0	99.0	nt	100.0	nt	nt	nt
O=C(Nc1ccc(F)c(Cl)c1)Nc1csc2ccccc12	nt	34.0	104.0	3.9	191.0*	164.0	26.0	107.0
SMILES	Arbovirus anti	MEKK2 mut-MEK5	MEKK3 PB1 HTS	Pf gamet viab	MEKK2wt PB1 HTS	MEKK2wt confirm	MEKK2mut confirm	MEKK3-MEK5 inh
Cc1nc2ccccc2nc(=O)c1NNc1ccccc1	-1.0	-2.0	51.0*[inhibitor]	4.5	80.0	91.0	-7.0	94.0
Cc1nn(-c2ccccc2)c(C)c1/C=N/NC(=O)c1cccs1	-17.6	-1.0	133.0*	6.9	100.0	104.0	1.0	104.0
COC(=O)c1ccc(N2CCN(c3ccccc3)CC2)nc1	nt	-2.0	97.0	nt	95.0	nt	nt	nt
CC(C)n1c(SCC(=O)N2c3ccccc3Sc3ccccc32)nc2c1c(=O)n(C)c(=O)n2C	-15.4	-21.0	1.0*[inhibitor]	nt	-3.0*[inhibitor]	99.0	-3.0	104.0
CC(=O)Nc1cccc2c1C(=O)N(c1cccc(C)c1)C2=O	1.3	8.0	73.0*[inhibitor]	nt	84.0	30.0	-20.0	53.0*
CC(C)CN1CCNC(=O)C1CC(=O)NCc1cnn(-c2cccc(F)c2)c1 (centres undefined)	1.8	36.0	107.0	-12.2	138.0*	108.0	-28.0	90.0
C=CCNCC(O)COc1ccc(C(C)=O)cc1OC (centres undefined)	nt	-9.0	82.0	-4.8	87.0	nt	nt	nt
COc1cccc(C(=O)N2CCN=C2SC)c1	2.6	-4.0	58.0*[inhibitor]	-1.7	76.0	99.0	-5.0	97.0
O=C(Nc1ccccc1F)C(=O)c1cn(CC(=O)N2CCCCC2)c2ccccc12	-8.2	-16.0	44.0*[inhibitor]	nt	48.0	99.0	1.0	102.0
COc1nc(N(C)C)nc(-n2nnc(C(C)=O)c2C)n1	-7.8	-42.0	2.0*[inhibitor]	-32.6	1.0*[inhibitor]	95.0	-8.0	97.0
O=C(CCCCn1c(=O)c2ccccc2n(Cc2ccccc2)c1=O)NC1CCN(Cc2ccccc2)CC1	-19.9	-20.0	22.0*[inhibitor]	5.6	32.0*[inhibitor]	105.0	2.0	101.0
CCOC(=O)C(CCCOc1ccccc1)C(=O)OCC	-3.8	-35.0	43.0*[inhibitor]	nt	65.0	96.0	-5.0	101.0
CCOc1ccc2noc3c2c1C(=O)c1ccccc1-3	-16.0	nt	nt	nt	nt	nt	nt	nt
Cc1ccc(CN2CCN(Cc3cc4ccccc4o3)CC2CCO)cc1 (centres undefined)	nt	3.0	106.0	2.1	109.0	nt	nt	nt
